Results: PubChem BioAssay
Where “and” joins values, the source holds several entries; their conditions need not be identical. Equal entries are not always repeated. Calls of active or inactive are those of the source. Unless noted, the rule behind the calls is not given here. Square brackets hold non-standard residues; d marks the D form. Peptide text beside a SMILES is read from it. * marks the point of attachment. Phe(ol) = N[C@H](CO)Cc1ccccc1; Nle = CCCC[C@H](N)C(=O)O; Cbz = O=C(OCc1ccccc1)*; Boc = CC(C)(C)OC(=O)*; Aib = CC(C)(N)C(=O)O

Legend:
[1] = sensitizers of A549 cells to miR-34 induction, primary screen, imaging, A549 dox-inducible miR-34, nuclei and caspase counts (AID 1347080;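 active = compounds whose cell count with miR-34 switched on is under 0.7 times the count with it off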); conditions: A549 miR-34 inducible, Hoechst nuclei count, 48 h
[2] = inhibitors of Cryptococcus chitosan production, flow cytometry, Cibacron Brilliant Red staining (AID 1347148); conditions: Cryptococcus neoformans chitosan, stronger effect = lower value; at 10 µM unless noted;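 note: compound exposure lasted three days at 37 degrees C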
[3] = stronger effect = lower value, cell number ratio, induced over uninduced
[4] = measured here: relative caspase fold change +Dox/-Dox
[5] = measured here: total cells with miR-34 induction, stronger effect = lower value
[6] = measured here: total cells without miR-34 induction

Compound | fold change [1, 3] | fold change [1, 4] | cell count [1, 5] | cell count [1, 6] | fold fluorescence [2]
COc1ccc([C@H]2Sc3ccccc3N(CCN(C)C)C(=O)[C@H]2OC(C)=O)cc1 | 1.07 (inactive) | 1.13 | 5870 | 5500 | 4.51 [at 120.6 µM] (inactive) and 3.48 [at 120.6 µM] (inactive)
CCCCC/C=C\C/C=C\CCCCCCCC(=O)O[C@@H](CO)COC(=O)CCCCCCCCCCCCCCCCC | 0.999 (inactive) | 1.31 | 6430 | 6430 | 4.76 (inactive)
CC(=O)NC(C)(C)C(=O)N1CCC[C@H]1C(=O)NC(C)(C)C(=O)N[C@@H](C)C(=O)NC(C)(C)C(=O)N[C@@H](C)C(=O)N[C@@H](CCC(N)=O)C(=O)NC(C)(C)C(=O)N[C@H](C(=O)NC(C)(C)C(=O)NCC(=O)N[C@@H](CC(C)C)C(=O)NC(C)(C)C(=O)N1CCC[C@H]1C(=O)N[C@H](C(=O)NC(C)(C)C(=O)NC(C)(C)C(=O)N[C@@H](CCC(=O)O)C(=O)N[C@@H](CCC(N)=O)C(=O)N[C@H](CO)Cc1ccccc1)C(C)C)C(C)C (Ac-[Aib]P[Aib]A[Aib]AQ[Aib]V[Aib]GL[Aib]PV[Aib][Aib]EQ[Phe(ol)]) | 1.08 (inactive) | 1.3 | 1460 | 1350 | 7.73 [at 25.5 µM] (inactive)
CCCCC[C@@H](O)/C=C/[C@H]1[C@H](C/C=C\CCCC(=O)O)[C@H](O)C[C@@H]1O | 1.15 (inactive) | 0.636 | 6980 | 6050 | 3.65 (inactive)
NC(=NCc1ccc(Cl)cc1Cl)NC(=O)c1nc(Cl)c(N)nc1N | 1.01 (inactive) | 0.617 | 1450 | 1430 | 10.2 [at 117.6 µM] (inactive)
CCCCC/C=C\C\C=C/C=C/C=C/[C@@H](SC[C@H](N)C(=O)O)[C@@H](O)CCCC(=O)O | 1.09 (inactive) | 1.02 | 6150 | 5660 | 3.87 [at 1 µM] (inactive)
CCCCCCCCCCCCCCCCCCc1ccc(C(=O)/C=C/C(=O)O)cc1 | 0.918 (inactive) | 0.873 | 5110 | 5560 | 13.3 [at 116.6 µM] (inactive)
c1ccc(CN(CCN(Cc2ccccn2)Cc2ccccn2)Cc2ccccn2)nc1 | 0.775 (inactive) | 2.99 | 418 | 538 | 9.33 [at 117.8 µM] (inactive)
C=C[C@@]1(C)CC(=O)[C@]2(O)[C@@]3(C)[C@H](O)CCC(C)(C)[C@@H]3[C@H](O)[C@H](OC(C)=O)[C@@]2(C)O1 | 0.854 (inactive) | 0.977 | 5250 | 6150 | 6.21 [at 121.8 µM] (inactive)
CCCCCCCCCCCCCCCCOC[C@H](CO)OC | 0.866 (inactive) | 0.894 | 4770 | 5500 | 4.63 (inactive)
CCCCC[C@@H](O)/C=C/[C@H]1[C@H](C/C=C\CCCC(=O)O)C(=O)C[C@@H]1O | 0.916 (inactive) | 0.858 | 4850 | 5300 | 3.88 (inactive)
CC1(C)Oc2ccc(C#N)cc2[C@@H](OC2=CC(=O)CC2)[C@@H]1O | 0.927 (inactive) | 1.24 | 5940 | 6400 | 3.79 [at 167 µM] (inactive)
CC(=O)N[C@@H](CC(C)C)C(=O)N[C@@H](CC(C)C)C(=O)N[C@H](C=O)CCCN=C(N)N | 0.979 (inactive) | 0.761 | 5980 | 6110 | 4.98 [at 117.2 µM] (inactive)
CCCC(=O)Nc1nc2c(ncn2C2O[C@H]3COP(=O)(O)O[C@@H]3[C@@H]2OC(=O)CCC)c(=O)[nH]1 (stereo not given in full) | 1.02 (inactive) | 0.664 | 5430 | 5330 | 6.9 [at 103 µM] (inactive)
CCC(C)[C@@H](CO[C@@H](Cc1ccccc1)C(=O)N[C@@H](CCS(C)(=O)=O)C(=O)OC(C)C)NC[C@@H](N)CS (stereo not given in full) | 0.946 (inactive) | 1.27 | 3500 | 3700 | 3.05 [at 89.3 µM] (inactive)
CSCC[C@H](NC(=O)[C@H](Cc1ccccc1)NC[C@@H](NC[C@@H](N)CS)C(C)C)C(=O)O | 0.931 (inactive) | 1.07 | 6180 | 6640 | 4.75 [at 106.2 µM] (inactive)
CC(C)[C@H](NC(=O)CNC(=O)OC(C)(C)C)C(=O)N[C@H](C=O)C(C)C (Boc-Gly-Val-Val-aldehyde) | 0.895 (inactive) | 1.12 | 5740 | 6410 | 10.2 [at 139.9 µM] (inactive)
N#C/C(=C/c1ccc(O)c(O)c1)C(=O)OC/C=C/c1ccccc1 | 1.11 (inactive) | 1.47 | 4460 | 4020 | 10.2 [at 155.6 µM] (inactive)

Compound | fold change [1, 3] | fold change [1, 4] | cell count [1, 5] | cell count [1, 6] | fold fluorescence [2]
CCCCCCCCCCC1=C(C)C(=O)C(OC)=C(OC)C1=O | 0.94 (inactive) | 1.42 | 3450 | 3660 | 4.65 [at 155.1 µM] (inactive)
CC(=O)OCOC(c1cc([N+](=O)[O-])ccc1Oc1ccc(Br)cc1)P(=O)(OCOC(C)=O)OCOC(C)=O (stereo not given) | 1.27 (inactive) | 0.666 | 3110 | 2450 | 3.77 [at 80.6 µM] (inactive)
CN([C@@H](Cc1ccc(OS(=O)(=O)c2cccc3cnccc23)cc1)C(=O)N1CCN(c2ccccc2)CC1)S(=O)(=O)c1cccc2cnccc12 | 0.962 (inactive) | 1.57 | 5440 | 5650 | 3.04 [at 69.3 µM] (inactive)
CCC(C)[C@H](NS(=O)(=O)c1cccc2ccccc12)C(=O)N[C@H](C=O)Cc1c[nH]c2ccccc12 (stereo not given in full) | 0.877 (inactive) | 1.24 | 2990 | 3410 | 3.23 [at 101.7 µM] (inactive)
C[C@H]([C@H](C)N1CC(=O)NC(=O)C1)N1CC(=O)NC(=O)C1 | 0.938 (inactive) | 0.644 | 1940 | 2070 | 4.39 [at 177.1 µM] (inactive)
Nc1cc(N2CCCCC2)nc(N)[n+]1OS(=O)(=O)[O-] | 0.999 (inactive) | 1.39 | 5860 | 5870 | 3.52 [at 172.8 µM] (inactive)
O=C[C@@H]1CCCN1C(=O)[C@@H]1CCCN1C(=O)OCc1ccccc1 (Cbz-Pro-Pro-aldehyde) | 0.854 (inactive) | 1.14 | 5160 | 6040 | 5.13 [at 151.3 µM] (inactive)
Nc1ncnc2c1nc(Br)n2C1O[C@H]2COP(=O)(O)O[C@@H]2[C@@H]1O (stereo not given in full) | 0.835 (inactive) | 1.27 | 4570 | 5470 | 3.88 [at 122.5 µM] (inactive)
CCCCC/C=C\C\C=C/C=C/C=C/[C@@H](SC[C@H](N)C(=O)NCC(=O)O)[C@@H](O)CCCC(=O)O | 0.978 (inactive) | 1.35 | 5990 | 6130 | 3.83 [at 1 µM] (inactive)
CC[C@H]1[C@@H]2C=C[C@@H]3[C@H]4C/C=C\C(=O)NCCC[C@@H]5NC(=O)C(=C5O)C(=O)CC[C@@H]4C[C@@H]3[C@H]2C[C@H]1C | 1.96 (inactive) | 0.587 | 636 | 324 | 7.3 [at 104 µM] (inactive)
CCCCCCCC/C=C\CCCCCCCC(=O)OC[C@H](CO)OC(=O)CCCCCCC/C=C\CCCCCCCC | 1.03 (inactive) | 0.954 | 5310 | 5170 | 4.1 (inactive)
NC1=NC2C(N=C(Br)N2C2O[C@H]3COP(=O)(O)O[C@@H]3[C@@H]2O)C(=O)N1 (stereo not given in full) | 0.962 (inactive) | 1.29 | 6370 | 6620 | 4.24 [at 117.3 µM] (inactive)
CCCCC/C=C\C\C=C/C=C/C=C/[C@@H](SC[C@H](NC(=O)CC[C@H](N)C(=O)O)C(=O)NCC(=O)O)[C@@H](O)CCCC(=O)O | 1.08 (inactive) | 1.43 | 6410 | 5930 | 3.59 [at 1 µM] (inactive)
CCCCCC(=O)/C=C/C=C\C/C=C\C/C=C\CCCC(=O)O | 0.995 (inactive) | 1.32 | 6100 | 6140 | 5.6 [at 1 µM] (inactive)
CCCC[C@@H](C=O)NC(=O)[C@H](CC(C)C)NC(=O)[C@H](CC(C)C)NC(C)=O (Ac-Leu-Leu-[Nle]-aldehyde) | 0.909 (inactive) | 1.22 | 1540 | 1700 | 4.19 [at 130.4 µM] (inactive)
CC(C)C[C@@H](/C=C/S(C)(=O)=O)NC(=O)[C@H](CC(C)C)NC(=O)[C@H](CC(C)C)NC(=O)OCc1ccccc1 | 0.878 (inactive) | 1.63 | 585 | 666 | 3.84 [at 90.6 µM] (inactive)
CCCCCCCCCC(=O)OC[C@H](CO)OC(=O)CCCCCCCCC | 0.939 (inactive) | 0.854 | 5260 | 5600 | 7.36 (inactive)
CC12C=CC(=O)C=C1CCC1C2=CCC2(C)C1CC[C@@H]2C(=O)CN1CCN(c2cc(N3CCCC3)nc(N3CCCC3)n2)CC1 (stereo not given in full) | 0.969 (inactive) | 1.43 | 4330 | 4470 | 7.93 [at 81.9 µM] (inactive)
